# Article PMC5540273 (PLoS ONE, 2017)
# Experiments:
# Details in all cases: concentration: 1 μM, replicates: in singlicate; n = 1
# AAK1 = system: AAK1
# ABL1-nonphosphorylated = system: ABL1-nonphosphorylated
# ABL1-phosphorylated = system: ABL1-phosphorylated
# ABL2 = system: ABL2
# ACVR1B = system: ACVR1B
# ACVR1 = system: ACVR1
# ACVR2A = system: ACVR2A
# 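Further: KINOMEscan kinase panel screen.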
Structure (SMILES),%Inh (AAK1) [%],%Inh (ABL1-nonphosphorylated) [%],%Inh (ABL1-phosphorylated) [%],%Inh (ABL2) [%],%Inh (ACVR1B) [%],%Inh (ACVR1) [%],%Inh (ACVR2A) [%]
Cc1ccc(C(=O)Nc2ccc(Nc3ccnc4cc(-c5ccccn5)ccc34)cc2O)cc1.Cl [GW440146],4,68,31,18,0,0,0
O=C(Nc1n[nH]c2cc(-c3cccc(F)c3F)ccc12)C1CC1 [SB-733894],100,45,40,0,21,24,17
CC(C)(C)c1ccc(C(=O)Nc2cn3cc(Cl)ccc3n2)cc1,0,35,0,0,0,0,0
Cl.NC(=O)c1cccc(Nc2nccc(Nc3ccc(Oc4cccc(Cl)c4)c(Cl)c3)n2)c1 [GW659008],14,0,0,20,0,29,0
O=C(Nc1n[nH]c2nc(-c3nccs3)c(Br)cc12)C1CCCC1 [SB-742609],15,7,1,25,0,7,0
Cc1ccccc1-n1cnc2c(N)ncnc21 [SKF-97510],1,100,3,0,0,10,0
Cl.c1ccc(-c2n[nH]cc2-c2ccnc(-c3ccc(CN4CCOCC4)cc3)c2)nc1 [GW776245],25,62,61,0,80,7,11
COc1cccc(-c2cc(-c3c[nH]nc3-c3ccccn3)ccn2)c1 [GW680338],4,0,3,0,50,24,9
COc1ccc(Nc2nccc(-c3cccc(NC(=O)c4cc5cc(F)ccc5[nH]4)c3)n2)cc1 [GSK1229782],47,85,78,53,0,9,13
COc1cc2ncn(-c3cc(OCC4CCCO4)c(C(N)=O)s3)c2cc1OC (stereo not shown) [GSK204607],17,0,0,0,0,46,0
COC(=O)c1c(-c2ccccc2)c2cc(OC)ccc2c(=O)n1Cc1ccccc1,22,66,0,12,0,0,0
Cl.O=C(Nc1cccc(-c2nn3ncccc3c2-c2ccnc(Nc3cccnc3)n2)c1)c1c(F)cccc1F [GSK312879],0,0,0,21,0,0,0
Cn1ccc2ncnc(Oc3cccc(C(=O)Nc4ccccc4)c3)c21,22,0,0,0,1,100,0
O=C(Nc1ccc2c(c1)OCO2)NC1CCN(c2ccnc(Nc3ccc(F)cc3)n2)C1 (stereo not shown) [GSK1379724],12,0,0,9,0,0,0
Fc1cccc(COc2nnc(-c3ccc4c(c3)CCO4)o2)c1,26,25,0,22,0,0,0
Fc1cc(Cl)ccc1Nc1ccnc2cc(-c3ccc(CN4CCCCC4)o3)ccc12 [GW560116],1,47,49,14,0,5,0
Fc1cc(Cl)ccc1Nc1ccnc2cc(I)ccc12 [GW551191],11,22,26,29,0,54,0
COc1cc2nccc(Nc3ccc(NC(=O)c4ccc(C)cc4)c(O)c3)c2cc1OC.Cl [GW440132],12,28,0,16,13,0,0
CC(C)(C)c1ccc(C(=O)Nc2cn3cc(-c4cccnc4)ccc3n2)cc1,25,50,37,20,13,21,0
